About 14,000 (4.5%) of roughly 310,000 compounds showed an effect of 50% or more. The effect is printed as a negative number. Only a selection was taken, and strong results are over-represented in it overall. Where a SMILES comes first, the peptide text is derived from it.
Molecular target: human ether-à-go-go-related gene (hERG) potassium channel (human, UniProt Q12809)
Experiment: primary screen, population patch clamp on CHO cells stably expressing hERG; higher = less effect of the substance
Description: Briefly, Chinese hamster ovary (CHO) cells stably expressing the hERG channel were dislodged from tissue culture flasks and dispensed into PPC plates. […] During the recording, background leak currents were estimated by a 100 ms step to -80 mV from an initial holding potential of -70 mV and subtracted from the subsequent current measurement. The campaign was conducted in two phases using slight differences in recording protocol. In the first phase, the initial voltage pulse used a 100 ms step to -30 mV from a holding potential of -70 mV, a 2 s conditioning step to +25 mV, and a 2 s test step to -30 mV. During the second phase of the screen, the potential during the conditioning step was raised to +45 mV. In both phases of the campaign, a secondary voltage pulse was applied using the same parameters as the second phase initial pulse. The initial and secondary pulses were applied in the absence of compound, and upon application of 1 μM and 10 μM test concentrations. […]
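Further: peak tail current of the secondary pulse compared with the same well before compound.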

Chain of human ether-à-go-go-related gene (hERG) potassium channel (Q12809 whole entry, looked up): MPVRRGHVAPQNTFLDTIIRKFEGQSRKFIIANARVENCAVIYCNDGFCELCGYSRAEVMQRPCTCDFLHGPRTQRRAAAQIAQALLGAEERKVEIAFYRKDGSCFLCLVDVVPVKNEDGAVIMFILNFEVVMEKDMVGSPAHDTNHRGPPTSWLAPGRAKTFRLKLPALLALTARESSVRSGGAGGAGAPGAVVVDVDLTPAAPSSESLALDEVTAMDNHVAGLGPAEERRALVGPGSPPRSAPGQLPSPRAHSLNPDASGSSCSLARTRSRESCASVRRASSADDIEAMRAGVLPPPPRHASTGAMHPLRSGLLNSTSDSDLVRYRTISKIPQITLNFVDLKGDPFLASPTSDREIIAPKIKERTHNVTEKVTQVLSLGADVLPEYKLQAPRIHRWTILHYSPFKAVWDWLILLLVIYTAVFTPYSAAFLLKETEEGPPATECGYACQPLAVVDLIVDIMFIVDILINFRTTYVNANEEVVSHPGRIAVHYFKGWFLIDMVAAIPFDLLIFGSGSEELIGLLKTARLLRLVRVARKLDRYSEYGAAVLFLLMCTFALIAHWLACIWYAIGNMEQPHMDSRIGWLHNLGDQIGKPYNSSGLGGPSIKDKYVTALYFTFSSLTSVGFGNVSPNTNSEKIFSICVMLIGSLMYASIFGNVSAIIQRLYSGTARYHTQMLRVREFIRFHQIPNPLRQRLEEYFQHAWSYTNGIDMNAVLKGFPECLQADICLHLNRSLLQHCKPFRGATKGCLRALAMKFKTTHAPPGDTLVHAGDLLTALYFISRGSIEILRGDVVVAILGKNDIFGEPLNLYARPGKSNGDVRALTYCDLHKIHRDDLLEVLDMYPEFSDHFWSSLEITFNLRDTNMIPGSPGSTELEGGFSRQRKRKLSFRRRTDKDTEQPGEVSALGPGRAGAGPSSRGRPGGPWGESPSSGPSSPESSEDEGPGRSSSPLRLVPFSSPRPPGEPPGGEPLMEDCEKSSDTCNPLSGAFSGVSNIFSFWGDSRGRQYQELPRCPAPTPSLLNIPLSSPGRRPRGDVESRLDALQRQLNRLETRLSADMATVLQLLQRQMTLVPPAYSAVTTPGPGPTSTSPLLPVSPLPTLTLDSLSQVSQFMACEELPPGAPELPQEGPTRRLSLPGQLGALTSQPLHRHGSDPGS

SMILES	hERG current change (%, negative = inhibition) at 10uM
C=CCn1c(SCC(=O)Nc2cc(C)c(Cl)cc2OC)nnc1-c1ccco1	-23.6%
COC(=O)c1c(SCC(=O)Nc2ccc(C)c(C)c2)nc(=O)[nH]c1C	2.16%
CC(C)(C)c1nc2ccc([N+](=O)[O-])cc2[nH]1	-77.7%
N#CCC(=O)N1CCN(Cc2ccc3c(c2)OCO3)CC1	16.3%
CCN(CC)CCNc1nc(-n2nc(C)cc2C)nc2sc3c(c12)CC(C)(C)OC3	-55.4%
O=C1C2C3C=CC(C4CC34)C2C(=O)N1Cc1ccco1 (stereo not drawn)	4.37%
Cc1cc(C)n2nc(SCC(=O)NC(=O)c3ccccc3Cl)nc2n1	0.516%
O=C(/C=C/c1ccccc1[N+](=O)[O-])NCCCn1ccnc1	2.43%
O/N=C1\CCSc2ccc(F)cc21	-6.52%
C/C(=N\NC(=O)c1ccc(NS(=O)(=O)c2cccs2)cc1)c1ccccc1	22.3%
OCC(CO)(CO)n1cnnn1	12.3%
O=C(O)C(=O)O.OCCNCCCCOc1ccc(OCc2ccccc2)cc1	-32.1%
COCCN(C(=O)Nc1ccc(OC)cc1OC)C1CCN(C(C)=O)CC1	7.58%
CCC(Sc1ccc2nnc(-c3ccc(F)cc3)n2n1)C(=O)OC (stereo not drawn)	-48.3%
COc1ccc(N2CCN(C(C)C(=O)Nc3nnc(C)s3)CC2)cc1.Cl (stereo not drawn)	-1.41%
Cc1ccc(OCC(=O)Nc2ccccc2N2CCCC2)c(C)c1	-3.14%
O=C(CCC(=O)c1ccc(Br)cc1)Nc1ccc(F)cc1	23.7%
CN(Cc1ccccc1)S(=O)(=O)c1ccc(Cl)c(C(=O)NCCc2ccccn2)c1	-61.8%
Cl.Clc1ccccc1CSc1nnc([C@@H]2CCCN2)o1	15.1%
Cc1ccc(C(=O)COC(=O)CNC(=O)C(c2ccccc2)c2ccccc2)cc1[N+](=O)[O-]	4.33%
CCCC[N+]12CCC(CC1)C(C(O)(c1ccccc1)c1ccccc1)C2.[Br-] (stereo not drawn)	5.84%
COc1cc(/C=N/NS(=O)(=O)c2ccc3ccccc3c2)ccc1OCCN1CCOCC1	-39.5%
COc1ccc(/C=N/NC(=O)c2ccc(NC(=O)c3ccccc3Br)cc2)cc1	6.43%

SMILES	hERG current change (%, negative = inhibition) at 10uM
S=c1[nH]c2cnccc2n1Cc1ccccc1	12.4%
Cc1ccc(S(=O)(=O)NC2CCCC2)cc1C(N)=O	20.1%
N#C/C(=C\c1c(N2CCOCC2)nc2ccccn2c1=O)S(=O)(=O)c1ccccc1	-63.2%
CC(=O)NC(Cc1ccccc1)C(=O)NC(Cc1ccccc1)C(=O)O (stereo not drawn) (Ac-Phe-Phe-OH; configuration not given here)	10.4%
CCCCn1c(=O)n(CC(=O)Nc2ccc(C)c(Cl)c2)c(=O)c2c1ncn2Cc1ccco1	-6.22%
COc1ccc(CNC(=O)CCn2c(=O)oc3ccccc32)cc1	-5.31%
C=CCSc1nnc(CNC(=O)c2ccccc2C)n1C(C)C	5.68%
O=C(COc1ccc(Br)cc1)N/N=C1/SCC(=O)N1Cc1ccco1	-59.8%
CC(=O)Cn1c(CN2CCN(C(=O)c3ccco3)CC2)nc2c1c(=O)n(C)c(=O)n2C	16%
COc1ccc(NC(=O)/C(=C\c2ccccc2)NC(=O)c2ccco2)cc1	0.0276%
Cn1nc(C(=O)N2CCN(C(c3ccccc3)c3ccccc3)CC2)c2ccccc2c1=O	-35.2%
O=C(CCC(=O)N1CCCC(Nc2ccccc2)C1)c1ccc(F)cc1 (stereo not drawn)	-8.8%
COc1cc(/C=N/NC(=S)NCCN2CCOCC2)cc(OC)c1O	12.7%
Cc1ccc(S(=O)(=O)N(CC(=O)NCc2ccccn2)c2ccc(Cl)cc2)cc1	-29.7%
CC1(OC(=O)CCc2ccccc2)C(=O)C=C2C=C(c3ccc(C#N)cc3)N(Cc3ccccc3)C=C2C1=O (stereo not drawn)	-51.9%
CC(CCc1ccccc1)NC(=O)CNC(=O)N1CC(=O)Nc2ccccc21 (stereo not drawn)	-2.77%
O=C(Nc1ccc2c(c1)OCO2)c1nn(-c2ccccc2)c(=O)c2ccccc12	11%
COCCn1c(SCC(=O)OCc2ccccc2)nc2c1c(=O)[nH]c(=O)n2C	-25.6%
O=C(O)CCCn1cc(NC(=O)COc2ccc(F)cc2)cn1	16.5%
CCOC(=O)C1CCN(C(=O)c2cccc(S(=O)(=O)N3CCc4ccccc43)c2)CC1	-56.4%
O=C(CN1CCN(S(=O)(=O)c2ccc(Br)cc2)CC1)c1ccc(O)c(O)c1	-76.8%
CN1CCN(c2ccc(NC(=O)c3cc4ccccc4o3)cc2)CC1	-72.3%

From article PMC4336329 (PLoS ONE, 2015)
